# Laboratory results as given in PubChem BioAssay AID1508600 (Functional Genomics Laboratory (NCATS/FGL), 2020).
# About 3,700 (7%) of roughly 53,000 sequences were called active. The entries come from a sample that favours actives as a whole. A number with no mark means an inactive call.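 How the source made its calls: active means gene knockdowns whose robust z-score for IL-1 alpha signal is at least 2 or at most -2, so actives lie on both sides; inactive means the rest.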
# Test: Components of the Cytosolic LPS Sensing Pathway: Gene Identification via Genome-wide siRNA Screen;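 further: robust z of the log signal after scaling to non-targeting control siRNA wells of the plate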
# Settings: RAW264.7 macrophages, IL-1a HTRF, actives lie on both sides, screened at 100 nM (by protocol), cells primed 5 h with Pam3CSK4 first
# Summary of the method: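 RAW264.7; siRNA 100 nM final, RNAiMAX, 48h 37 degrees C; Pam3CSK4 5 h; LipidA + TransIT-TKO 24 h; IL-1a HTRF; CellTiter-Glo viability; robust z vs negative-control median.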
row,Sequence,z-score
1,GGUGAGUGAUCUUCAGAACTT against Snx13,0.311
2,GCUCCUAUCCACAAUGCUGTT against Radil,-0.0853
3,GGGCCAAGGAAGAACUUCATT against Clec12a,-0.655
4,CCAAGCCAAGCAAUCUUGATT against Chat,-0.247
5,GGGUCUUUGUACAGAUUGCTT against Olfr275,0.0844
6,CCAAUCUCCUGUUGUUAAATT against Mlf1,0.557
7,GCAUAAGCCUAAAAAUUCUTT against Ptprd,0.43
8,GGUUUUGGGCAAAAUUGAGTT against Edf1,-0.899
9,AUGAAAACCAUUCCCAAUUTT against Olfr435,5.22 (active)
10,GGAAAAAGAUGCGACAAUGTT against A930012O16Rik,-1.01
11,CCAGGAUCAUUCUUCUGAATT against Chrna7,-0.563
12,GGGUUGUCCUGAACUUUAATT against Npr1,0.236
13,GGGUGCUCUGAAGAAGCAATT against Olfr488,-2.04 (active)
14,GGGCAUCAGCAUUUGGUCATT against Med1,0.698
15,GGAUCAACCUAGAAGCUUGTT against Strada,-0.192
16,GCAGAGUGUGGUUAGUGGGTT against Cobl,-0.218
17,GGACAAGCAAGGUCAAUCATT against Taar1,-1.11
18,GGUUCAAUUCACAGAGCGCTT against Mrpl21,1.37
19,GGCCUGUGGAAGAAAUACGTT against Pdhb,1.82
20,GGGUAUGAUAUGUUAAUGATT against Ndufaf7,-0.434
21,GGAACUAUCACGUGUUCUATT against Myo7a,0.837
22,GGAUUCUGAACACUUUUUCTT against Pot1a,-2.02 (active)
23,GGUGUUUACUCCGUACCCATT against Tbrg4,-2

row,Sequence,z-score
1,CCAUGAAGAACAAGAAAACTT against 1700010D01Rik,0.239
2,GUGGAAAUUAAUCUGGGUUTT against Tmem191c,0.394
3,GGAAACCAACUUCAGCCUGTT against Gfra1,-0.0125
4,GCUCGAUAUCACAGAGAUUTT against Ces5a,-0.177
5,CCACUAAAAUCUUACUGGATT against Scn7a,0.671
6,GCCAACAAAGUGAUCGAAGTT against Fkbp10,0.175
7,GGAACACAAAUUGUGCUUATT against Zfp462,0.199
8,GCGACUGACACUAACAGAATT against Poc1a,-0.261
9,GCAUAAUAAGCCAAUUCUGTT against Med17,-0.355
10,GCUAGACCUAAGGAGCAAATT against Axin1,3.59 (active)
11,GGUGUUGCUUAUCAUCGGCTT against Mrgprh,-2.03 (active)
12,GGGCUGAUGUGGGCUAAAUTT against Tmem38a,2.47 (active)
13,GGAAGAAGCUGAGGAAAGCTT against Spata1,0.15
14,GCAGAUCAAUGGAUUCACCTT against Olfr57,-1.51
15,GCUUGGAUUGAGCUUUACATT against Pid1,3.53 (active)
16,GCACUCCACUCUUCCAUCATT against Cxcl16,0.35
17,CCUGUCACAGAUGUAUGUGTT against Rnf149,0.331
18,GGACUUGAUUGAAGUCAUATT against Tmem132d,0.242
19,GGAUAUGGAAGAAGUUGUGTT against Olfr1089,-2.2 (active)
20,CGACCUGUUCGCCAUCAAATT against Scaf1,0.511
21,ACUCCUAUGAGCUAGCUGUTT against Krt42,0.919
22,GCAAUUAGUAUCUAUUACCTT against Txndc17,-0.448
23,CCAUCUUGACACCCAAACUTT against Olfr170,-3.09 (active)

row,Sequence,z-score
1,GCUGAUGCUCCAUUGAAUGTT against Prr27,0.228
2,GGCCUCAAUGCAGUAUCAATT against Shisal2b,0.773
3,GGCCAGUAGAUCCUUCUAATT against Fgf16,0.406
4,GGUUGGGCUGCCAAGUUUGTT against Fdx1,1.96
5,GGGUUAUGGUAGAUUAUCUTT against Tor4a,-0.376
6,GGAAAGUUCCCAUGUUCUCTT against Mgat4f,1.33
7,GGACUGAUAGAGGACUUCCTT against Bloc1s6,-0.56
8,GGCUGGAACCCUAAUUUCUTT against Tpo,1.32
9,GGUAACUGAUUGCUUAGAUTT against Smndc1,0.836
10,GGAGAAGCGGCAAAUGGAATT against Fam32a,0.429
11,CGAAAUUGAUUCUAUCUGCTT against Katnal1,-0.59
12,GGGCAUGCAAUGUUCAUGCTT against Rho,0.095
13,GGAGUCCUAGAACACACAGTT against Snap29,-1.79
14,GGAGGACUAGGAGUGAUUGTT against Fggy,-0.363
15,GCUCCCAAGUUUACCCAGCTT against Mybphl,0.505
16,GGCCCUCAAUACCUGUGGUTT against Olfr690,-3.13 (active)
17,GGUCUCGCUCCAAGGAAGATT against Tra2b,2.56 (active)
18,GCUACUUGUUGAGACCCAATT against Esr1,-0.616
19,CCAUAGGUAUGUUAAUCGATT against Polr1b,-0.426
20,GGACACCUGAAGUUAGUUUTT against Ndufaf1,0.622
21,GCAAUGGACUACUGCUGCUTT against Olfr704,-2.26 (active)
22,GGAAAAUGGCAGAAAUGAATT against Vps26a,-1.97
23,GGUUCAGAUCCACAGCCAGTT against Asic2,-2.12 (active)
